# Reference: PubChem BioAssay AID720580 (National Center for Advancing Translational Sciences (NCATS), 2013)
# The whole screen tested about 330,000 compounds, of which about 1,500 (0.45%) were called active. Roughly 6% stayed inconclusive and do not appear here. The entries come from a sample that favours actives as a whole. A number with no mark means an inactive call. Calls follow the shape of the full dose curve; tested in A549 cells.
# Experiment: qHTS for Stage-Specific Inhibitors of Vaccinia Orthopoxvirus: Venus Reporter Primary qHTS; also: nearly all actives have a fitted effect of over 30% in size
# Conditions: Vaccinia virus Venus reporter expression, fluorescence; series mostly up to 36.5 µM; activity change, negative = inhibition: at the top concentration
# % is scaled to controls: 0 for no effect and ±100 for the full control effect; potency is read from the fitted curve at half-maximal effect.
SMILES,"activity change, negative = inhibition",Potency
Cc1ccc(NC(=O)Nc2cccc(C(F)(F)F)c2)nc1,-3.51%,
CC[C@H]1CN2CCc3cc(OC)c(OC)cc3[C@@H]2C[C@@H]1C[C@H]1NCCc2cc(OC)c(OC)cc21,,0.562 µM (active)
COc1cc(OC)c(/C=C/c2ccnc3ccccc23)c(OC)c1,-21.1%,
O=c1[nH]nc(SCCS(=O)(=O)c2ccc(F)cc2)n1-c1ccccc1C(F)(F)F,,3.16 µM (active)
Cc1ccc(S(=O)(=O)N2[C@@H](Cc3ccccc3)CO[C@H]2CC(=O)OCc2ccccc2)cc1,-15.6%,
COc1ccc(S(=O)(=O)N2CCCCC2c2cc(C(=O)NCc3ccc(F)cc3)no2)cc1 (stereo not drawn),-10.1%,
COc1cccc(C(O)c2nc(-c3ccc(C)c(C)c3)cs2)c1 (stereo not drawn),-9.02%,
COc1ccccc1Cc1c(-c2ccc(Cl)cc2)nc2c3ccccc3ccn12,-4.99%,
CCc1nc2c(OCc3ccc(F)c(F)c3)cccn2c1N(C)C(=O)c1ccco1,3.62%,
CCOC(=O)[C@]12CCCC=C1N(CCC1=CCCCC1)C(=O)[C@H](CC(=O)N1CCOCC1)C2,,inactive
C[C@]12CC[C@H](O)C[C@H]1CC[C@@H]1C2CC[C@]2(C)[C@@H](C3=CC(=O)OC3)[C@@H](O)C[C@]12O (stereo partly drawn),,3.16 µM (active)
COc1cccc(NC(=O)C2(C)CCN2Cc2ccccc2Cl)c1 (stereo not drawn),-19.1%,
CCOC(=O)c1ccn(S(=O)(=O)c2ccc(C)cc2)c1-c1ccccc1,-2.99%,
Cc1ccc(-c2nc3c(C)cc(Br)cn3c2Cc2ccccc2)cc1,-17%,
O=S1(=O)CC(N2CCN(Cc3ccccc3F)CC2)CN1Cc1cn(Cc2ccccc2)nn1 (stereo not drawn),-1.01%,
COc1ccc(NC(=O)CN2C(=O)NC(C)(c3ccccc3)C2=O)cn1 (stereo not drawn),-4.42%,
CSc1ncc(Sc2ccccc2)c(C(=O)O)n1,2.49%,
COC(=O)[C@@]12C[C@@H](CC(=O)NCc3cccc(C(F)(F)F)c3)C(=O)N(Cc3ccco3)C1=CCC(C)(C)C2,-29.1%,
CSc1nc(Nc2ccc(F)cc2)cc(-c2ccccc2)n1,-18.6%,
COc1ccc(C(=O)NCc2nnc(SCC(=O)NC3=NCCS3)n2C)cc1,1.83%,
COC(=O)c1ccc2nc(-c3ccc(F)cc3)c(Cc3ccc(C)cc3)n2c1,-7.97%,
COc1cccc(CNC(=O)[C@@H]2CCCN2C(=O)[C@@H]2CCCN2C(=O)c2ccccc2)c1,2.4%,
Cc1ccc2nc(-c3ccccc3)c(CC3CCCCC3)n2c1,-3.43%,
C/C=C/NNC(=O)Cc1ccc(OC)cc1,,10 µM (active)

SMILES,"activity change, negative = inhibition",Potency
COc1ccc(-c2ccc(C(=O)NCCN3CCOCC3)c3occc23)c(C)c1,-23.2%,
CC1(C(=O)O)CCCN(C(=O)/C=C/c2ccccc2)C1 (stereo not drawn),-5.44%,
O=C(NCc1cccnc1)c1cc(C2CCCN(C(=O)C3CCCCC3)C2)on1 (stereo not drawn),1.16%,
C#CCOCCOCCOCCNc1nc(N2CCN(C(=O)CCCCCCCCCCNC(=O)[C@H]([C@@H](C)CC)n3cc(CCCCN=C(N)N)nn3)CC2)nc(N2CCN(C(=O)CCCCCCCCCCNC(=O)[C@H](CO)n3cc(CCCSC)nn3)CC2)n1,,15.8 µM (active)
Cc1ccc(S(=O)(=O)N2CCN(c3ncnc4ccccc34)CC2)cc1,-26.6%,
O=C(N/N=C/c1cccc(OCc2ccccc2)c1)c1ccc(Br)o1,-10.1%,
CSc1nc(-c2ccccc2)nc(C(Cl)Cl)n1,,10 µM (active)
CCOC1=C2[C@@H](CN(S(=O)(=O)c3ccc(C)cc3)[C@H]2c2ccccc2F)[C@H]2C(=O)N(Cc3ccccc3)C(=O)[C@H]2C1,-12.5%,
CN(Cc1ccccc1)c1ccc(/C=C/c2ccnc3ccccc23)cc1,-10.8%,
CC(=O)c1ccc(Nc2nc(C(N)c3ccccc3)cs2)cc1 (stereo not drawn),-10.3%,
C/C(CC1CC(C)(C)OC1=O)=N/Nc1nc(-c2ccccc2)cs1 (stereo not drawn),-10.7%,
COc1cccc(-c2nc(Nc3ccncc3)c3ccccc3n2)c1,19.3%,
S=c1[nH]c(=S)c2n[nH]nc2[nH]1,-10.3%,
COc1ccc(OCC(O)CNCCNc2nccc(C(F)(F)F)n2)cc1 (stereo not drawn),-14.2%,
CCN(CC)c1ccc(/C=C/c2c(C)cnc3ccc(C)cc23)cc1,-14.2%,
CCCCCCCCCCOC(=O)Cn1c(COc2cccc(OC)c2)[n+](C)c2ccccc21,,11.2 µM (active)
Cc1c(CCO)sc[n+]1CC(=O)c1ccc2ccccc2c1,1.96%,
O=C(Nc1ccc2c(c1)OCCO2)C(C1CC1)N1CCC(Cc2ccccc2)CC1 (stereo not drawn),1.13%,
CCC(C(=O)NC(C)(C)C)n1c(-c2ccccc2)nc2ccccc21 (stereo not drawn),-3.62%,
COc1ccc(CC(=O)Nc2ccc(C(=O)NC(C)(C)C)cc2)cc1,-5.09%,
CC(C)C[C@H](CO)Nc1nc(N(C)c2cccc(Cl)c2)c2ncn(C(C)C)c2n1,-28.6%,
CCOC(=O)[C@]12CCCC=C1N(Cc1ccc3c(c1)OCO3)C(=O)[C@H](CC(=O)N1CCN(C(=O)c3ccco3)CC1)C2,-3.23%,
C[C@@]12CCC3C(CC[C@@H]4CC(O)CC[C@@]34C)C1CCC2O (stereo partly drawn),0%,
CNC(=O)c1cccc2nc3ccccc3nc12,,6.31 µM (active)
